This is an account of results in ChEMBL document CHEMBL1961873, “Compounds: GSK PKIS; Assays: Nanosyn kinase panel” (2012).

Test [1] deals with Protein kinase C gamma type (Homo sapiens) (UniProt P05129). As to conditions: at 1 µM.
Test [2] concerns the target T1, Protein kinase C iota type (Homo sapiens) (UniProt P41743).
T1 sequence (whole entry): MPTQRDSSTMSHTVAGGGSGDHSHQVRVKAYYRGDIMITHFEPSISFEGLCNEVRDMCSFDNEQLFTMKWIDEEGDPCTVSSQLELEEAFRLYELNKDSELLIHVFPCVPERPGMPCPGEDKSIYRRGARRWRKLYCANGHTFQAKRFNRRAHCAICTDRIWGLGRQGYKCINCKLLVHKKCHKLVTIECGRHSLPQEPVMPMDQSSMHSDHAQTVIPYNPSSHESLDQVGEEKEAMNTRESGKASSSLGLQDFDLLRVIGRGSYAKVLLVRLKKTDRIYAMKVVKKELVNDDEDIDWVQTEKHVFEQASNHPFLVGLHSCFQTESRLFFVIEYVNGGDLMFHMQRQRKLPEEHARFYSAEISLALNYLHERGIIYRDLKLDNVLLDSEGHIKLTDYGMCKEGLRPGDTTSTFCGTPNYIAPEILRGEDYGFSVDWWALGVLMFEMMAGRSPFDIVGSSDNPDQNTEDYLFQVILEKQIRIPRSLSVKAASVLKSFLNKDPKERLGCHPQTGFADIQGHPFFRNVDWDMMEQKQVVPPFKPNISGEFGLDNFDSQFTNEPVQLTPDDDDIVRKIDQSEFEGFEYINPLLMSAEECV
As to conditions: at 0.1 µM.

Test [3] has as its target T1, Protein kinase C iota type (Homo sapiens). The note with it: at 1 µM.
Test [4] has as its target Protein kinase C theta type (Homo sapiens) (UniProt Q04759). The note with it: at 0.1 µM.
Test [5] shares this target. The note with it: at 1 µM.
The target of test [6] is Protein kinase C beta type (Homo sapiens) (UniProt P05771). As to conditions: at 0.1 µM.
Chain of Protein kinase C beta type (Homo sapiens) (P05771 2-671 limits assumed): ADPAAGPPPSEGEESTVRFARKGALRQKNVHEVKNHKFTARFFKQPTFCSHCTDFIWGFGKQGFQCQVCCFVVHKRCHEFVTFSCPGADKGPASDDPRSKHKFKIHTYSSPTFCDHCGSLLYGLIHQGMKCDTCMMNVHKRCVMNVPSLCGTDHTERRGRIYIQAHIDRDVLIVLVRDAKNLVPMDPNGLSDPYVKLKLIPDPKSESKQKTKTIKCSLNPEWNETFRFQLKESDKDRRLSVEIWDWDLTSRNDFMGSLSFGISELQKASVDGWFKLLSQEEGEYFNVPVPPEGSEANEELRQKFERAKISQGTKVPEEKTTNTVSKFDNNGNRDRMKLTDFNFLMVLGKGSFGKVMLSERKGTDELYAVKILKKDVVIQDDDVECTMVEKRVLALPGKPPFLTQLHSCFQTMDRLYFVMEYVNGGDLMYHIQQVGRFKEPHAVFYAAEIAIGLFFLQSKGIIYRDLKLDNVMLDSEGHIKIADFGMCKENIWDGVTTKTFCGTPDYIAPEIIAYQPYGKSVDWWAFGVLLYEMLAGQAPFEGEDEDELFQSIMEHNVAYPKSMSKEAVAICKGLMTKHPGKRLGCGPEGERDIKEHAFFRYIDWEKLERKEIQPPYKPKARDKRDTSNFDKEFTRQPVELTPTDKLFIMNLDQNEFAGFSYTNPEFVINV
For test [7] the target is unchanged. The note with it: at 1 µM.
In test [8] the target is T2, Serine/threonine-protein kinase D1 (Homo sapiens) (UniProt Q15139).
T2 sequence (whole entry): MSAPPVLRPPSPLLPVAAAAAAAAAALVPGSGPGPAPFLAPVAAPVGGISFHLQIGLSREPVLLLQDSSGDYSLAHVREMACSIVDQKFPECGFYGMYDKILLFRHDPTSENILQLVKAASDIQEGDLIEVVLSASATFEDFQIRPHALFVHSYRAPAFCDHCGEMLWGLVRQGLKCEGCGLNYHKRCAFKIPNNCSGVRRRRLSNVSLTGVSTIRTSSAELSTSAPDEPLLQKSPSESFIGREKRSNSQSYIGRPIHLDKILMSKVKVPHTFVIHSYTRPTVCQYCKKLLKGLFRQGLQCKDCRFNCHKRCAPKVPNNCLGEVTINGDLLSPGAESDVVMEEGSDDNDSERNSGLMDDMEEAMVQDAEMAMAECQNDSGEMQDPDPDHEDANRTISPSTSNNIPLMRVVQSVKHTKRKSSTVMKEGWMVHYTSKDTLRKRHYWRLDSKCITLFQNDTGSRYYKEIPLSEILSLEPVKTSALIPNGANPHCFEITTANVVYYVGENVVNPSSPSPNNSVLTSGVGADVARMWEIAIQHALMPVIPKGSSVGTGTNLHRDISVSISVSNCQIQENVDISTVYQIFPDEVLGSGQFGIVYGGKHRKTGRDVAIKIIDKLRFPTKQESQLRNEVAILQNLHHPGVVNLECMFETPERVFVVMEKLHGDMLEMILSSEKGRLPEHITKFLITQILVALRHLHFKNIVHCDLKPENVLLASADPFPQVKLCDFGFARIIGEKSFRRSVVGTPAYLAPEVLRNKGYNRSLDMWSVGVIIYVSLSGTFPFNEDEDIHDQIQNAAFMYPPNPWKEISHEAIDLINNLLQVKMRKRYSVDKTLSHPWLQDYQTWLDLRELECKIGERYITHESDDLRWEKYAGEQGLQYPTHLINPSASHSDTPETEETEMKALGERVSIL
The note with it: at 0.1 µM.

In test [9] the target is T2, Serine/threonine-protein kinase D1 (Homo sapiens). As to conditions: at 1 µM.
Test [10] deals with T3, Serine/threonine-protein kinase D2 (Homo sapiens) (UniProt Q9BZL6).
T3 sequence (whole entry): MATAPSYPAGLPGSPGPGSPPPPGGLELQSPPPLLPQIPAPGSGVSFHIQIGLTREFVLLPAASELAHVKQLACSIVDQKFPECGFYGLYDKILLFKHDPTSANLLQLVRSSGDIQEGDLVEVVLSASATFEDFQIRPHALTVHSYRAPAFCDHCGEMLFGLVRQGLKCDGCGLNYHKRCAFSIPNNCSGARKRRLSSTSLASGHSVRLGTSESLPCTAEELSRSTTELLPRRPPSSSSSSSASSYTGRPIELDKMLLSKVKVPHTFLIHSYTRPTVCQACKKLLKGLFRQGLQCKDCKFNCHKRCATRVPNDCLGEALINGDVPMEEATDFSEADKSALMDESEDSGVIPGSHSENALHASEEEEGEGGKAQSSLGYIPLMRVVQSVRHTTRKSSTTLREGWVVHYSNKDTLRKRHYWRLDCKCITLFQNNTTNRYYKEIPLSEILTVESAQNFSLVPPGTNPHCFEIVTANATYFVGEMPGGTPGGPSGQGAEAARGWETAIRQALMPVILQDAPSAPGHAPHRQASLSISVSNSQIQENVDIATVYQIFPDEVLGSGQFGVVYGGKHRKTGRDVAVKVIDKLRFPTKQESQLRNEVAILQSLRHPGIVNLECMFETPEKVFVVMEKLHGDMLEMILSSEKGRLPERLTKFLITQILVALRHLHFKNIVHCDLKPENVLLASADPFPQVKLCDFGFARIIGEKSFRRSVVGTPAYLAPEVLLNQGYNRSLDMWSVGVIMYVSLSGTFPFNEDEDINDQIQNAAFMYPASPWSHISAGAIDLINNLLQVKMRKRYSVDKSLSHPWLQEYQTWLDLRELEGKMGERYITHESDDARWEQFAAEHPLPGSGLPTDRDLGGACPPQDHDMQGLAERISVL
As to conditions: at 0.1 µM.

For test [11], the target named is T3, Serine/threonine-protein kinase D2 (Homo sapiens). The note with it: at 1 µM.
For test [12], the target named is T4, Serine/threonine-protein kinase D3 (Homo sapiens) (UniProt O94806).
T4 sequence (whole entry): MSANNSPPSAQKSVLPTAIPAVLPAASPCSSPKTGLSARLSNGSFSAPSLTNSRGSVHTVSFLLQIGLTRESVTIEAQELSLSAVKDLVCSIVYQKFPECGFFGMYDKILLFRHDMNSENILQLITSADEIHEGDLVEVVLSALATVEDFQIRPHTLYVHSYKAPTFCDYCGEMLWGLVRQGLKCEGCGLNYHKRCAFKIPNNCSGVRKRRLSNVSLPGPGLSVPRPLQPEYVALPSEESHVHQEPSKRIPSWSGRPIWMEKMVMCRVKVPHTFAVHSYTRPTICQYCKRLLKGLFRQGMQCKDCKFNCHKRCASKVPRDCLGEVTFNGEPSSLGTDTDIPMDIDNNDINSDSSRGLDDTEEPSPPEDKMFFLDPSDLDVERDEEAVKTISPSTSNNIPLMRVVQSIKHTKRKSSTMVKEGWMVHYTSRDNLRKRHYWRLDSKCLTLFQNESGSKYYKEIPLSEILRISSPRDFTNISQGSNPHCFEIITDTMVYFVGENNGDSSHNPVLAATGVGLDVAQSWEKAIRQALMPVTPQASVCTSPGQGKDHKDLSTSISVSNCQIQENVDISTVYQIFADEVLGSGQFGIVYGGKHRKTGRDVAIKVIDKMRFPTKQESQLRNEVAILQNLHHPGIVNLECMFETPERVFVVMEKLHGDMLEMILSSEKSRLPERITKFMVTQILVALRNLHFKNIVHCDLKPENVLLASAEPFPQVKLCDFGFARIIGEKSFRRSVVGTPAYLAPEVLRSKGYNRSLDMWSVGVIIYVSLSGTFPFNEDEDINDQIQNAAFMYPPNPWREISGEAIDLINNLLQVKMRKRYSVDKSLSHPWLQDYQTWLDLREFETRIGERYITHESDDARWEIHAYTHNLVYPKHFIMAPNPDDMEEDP
As to conditions: at 0.1 µM.

Test [13] concerns the target T4, Serine/threonine-protein kinase D3 (Homo sapiens). The note with it: at 1 µM.
For test [14], the target named is T5, cGMP-dependent protein kinase 1 (Homo sapiens) (UniProt Q13976).
T5 sequence (whole entry): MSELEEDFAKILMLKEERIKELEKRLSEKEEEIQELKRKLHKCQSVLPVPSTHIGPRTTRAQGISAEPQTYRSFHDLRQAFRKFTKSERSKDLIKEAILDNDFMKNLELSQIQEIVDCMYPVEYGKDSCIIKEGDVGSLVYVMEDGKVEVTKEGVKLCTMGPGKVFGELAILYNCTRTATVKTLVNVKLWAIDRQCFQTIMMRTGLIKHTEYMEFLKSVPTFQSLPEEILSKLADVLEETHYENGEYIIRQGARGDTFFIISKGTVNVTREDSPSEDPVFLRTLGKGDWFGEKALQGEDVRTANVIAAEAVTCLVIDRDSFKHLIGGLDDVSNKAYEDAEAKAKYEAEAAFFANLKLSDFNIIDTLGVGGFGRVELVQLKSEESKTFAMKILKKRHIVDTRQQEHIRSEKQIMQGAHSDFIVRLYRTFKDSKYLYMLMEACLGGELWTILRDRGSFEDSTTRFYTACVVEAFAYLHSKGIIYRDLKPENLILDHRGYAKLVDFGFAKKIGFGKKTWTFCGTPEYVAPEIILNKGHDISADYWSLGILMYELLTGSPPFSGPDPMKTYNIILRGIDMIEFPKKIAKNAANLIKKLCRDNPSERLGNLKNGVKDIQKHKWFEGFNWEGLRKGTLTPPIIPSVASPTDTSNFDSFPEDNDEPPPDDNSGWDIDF
The note with it: at 0.1 µM.

Test [15] has as its target T5, cGMP-dependent protein kinase 1 (Homo sapiens). As to conditions: at 1 µM.
The target of test [16] is T6, cGMP-dependent protein kinase 2 (Homo sapiens) (UniProt Q13237).
T6 sequence (whole entry): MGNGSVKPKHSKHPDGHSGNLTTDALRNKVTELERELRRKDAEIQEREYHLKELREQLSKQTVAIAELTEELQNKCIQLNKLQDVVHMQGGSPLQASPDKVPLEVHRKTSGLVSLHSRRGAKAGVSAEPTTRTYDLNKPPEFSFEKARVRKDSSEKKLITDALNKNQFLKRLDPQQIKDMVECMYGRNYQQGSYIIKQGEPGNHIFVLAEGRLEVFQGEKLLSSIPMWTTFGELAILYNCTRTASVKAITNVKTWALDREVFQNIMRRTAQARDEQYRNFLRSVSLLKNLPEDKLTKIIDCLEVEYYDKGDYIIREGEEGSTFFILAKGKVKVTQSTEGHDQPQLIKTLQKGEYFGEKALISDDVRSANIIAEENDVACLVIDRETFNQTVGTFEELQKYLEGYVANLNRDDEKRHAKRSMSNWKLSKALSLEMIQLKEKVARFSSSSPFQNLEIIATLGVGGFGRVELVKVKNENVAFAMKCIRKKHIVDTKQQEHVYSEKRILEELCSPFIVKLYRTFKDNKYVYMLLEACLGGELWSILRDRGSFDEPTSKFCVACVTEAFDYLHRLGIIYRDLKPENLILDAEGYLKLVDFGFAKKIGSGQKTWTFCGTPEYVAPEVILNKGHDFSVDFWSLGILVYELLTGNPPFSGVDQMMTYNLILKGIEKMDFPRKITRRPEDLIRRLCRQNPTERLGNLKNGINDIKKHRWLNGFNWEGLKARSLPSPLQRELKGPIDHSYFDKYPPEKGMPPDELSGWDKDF
The note with it: at 0.1 µM.

Test [17] has as its target T6, cGMP-dependent protein kinase 2 (Homo sapiens). As to conditions: at 1 µM.
Test [18] has as its target T7, cAMP-dependent protein kinase catalytic subunit PRKX (Homo sapiens) (UniProt P51817).
T7 sequence (whole entry): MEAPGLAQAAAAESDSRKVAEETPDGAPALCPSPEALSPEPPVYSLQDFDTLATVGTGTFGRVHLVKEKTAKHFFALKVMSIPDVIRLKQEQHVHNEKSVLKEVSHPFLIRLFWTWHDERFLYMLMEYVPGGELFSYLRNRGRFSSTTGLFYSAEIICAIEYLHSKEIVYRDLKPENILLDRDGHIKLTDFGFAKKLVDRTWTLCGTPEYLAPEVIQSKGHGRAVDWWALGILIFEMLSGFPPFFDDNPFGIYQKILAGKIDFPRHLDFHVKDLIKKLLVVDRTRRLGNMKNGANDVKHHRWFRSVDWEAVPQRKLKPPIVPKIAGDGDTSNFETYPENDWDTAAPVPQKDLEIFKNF
As to conditions: at 0.1 µM.

The target of test [19] is T7, cAMP-dependent protein kinase catalytic subunit PRKX (Homo sapiens). The note with it: at 1 µM.
The target in test [20] is Rho-associated protein kinase 1 (Homo sapiens) (UniProt Q13464). As to conditions: at 0.1 µM.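 Also: values are mean percent inhibition of ROCK1.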
Chain of Rho-associated protein kinase 1 (Homo sapiens) (Q13464 2-1354 limits assumed): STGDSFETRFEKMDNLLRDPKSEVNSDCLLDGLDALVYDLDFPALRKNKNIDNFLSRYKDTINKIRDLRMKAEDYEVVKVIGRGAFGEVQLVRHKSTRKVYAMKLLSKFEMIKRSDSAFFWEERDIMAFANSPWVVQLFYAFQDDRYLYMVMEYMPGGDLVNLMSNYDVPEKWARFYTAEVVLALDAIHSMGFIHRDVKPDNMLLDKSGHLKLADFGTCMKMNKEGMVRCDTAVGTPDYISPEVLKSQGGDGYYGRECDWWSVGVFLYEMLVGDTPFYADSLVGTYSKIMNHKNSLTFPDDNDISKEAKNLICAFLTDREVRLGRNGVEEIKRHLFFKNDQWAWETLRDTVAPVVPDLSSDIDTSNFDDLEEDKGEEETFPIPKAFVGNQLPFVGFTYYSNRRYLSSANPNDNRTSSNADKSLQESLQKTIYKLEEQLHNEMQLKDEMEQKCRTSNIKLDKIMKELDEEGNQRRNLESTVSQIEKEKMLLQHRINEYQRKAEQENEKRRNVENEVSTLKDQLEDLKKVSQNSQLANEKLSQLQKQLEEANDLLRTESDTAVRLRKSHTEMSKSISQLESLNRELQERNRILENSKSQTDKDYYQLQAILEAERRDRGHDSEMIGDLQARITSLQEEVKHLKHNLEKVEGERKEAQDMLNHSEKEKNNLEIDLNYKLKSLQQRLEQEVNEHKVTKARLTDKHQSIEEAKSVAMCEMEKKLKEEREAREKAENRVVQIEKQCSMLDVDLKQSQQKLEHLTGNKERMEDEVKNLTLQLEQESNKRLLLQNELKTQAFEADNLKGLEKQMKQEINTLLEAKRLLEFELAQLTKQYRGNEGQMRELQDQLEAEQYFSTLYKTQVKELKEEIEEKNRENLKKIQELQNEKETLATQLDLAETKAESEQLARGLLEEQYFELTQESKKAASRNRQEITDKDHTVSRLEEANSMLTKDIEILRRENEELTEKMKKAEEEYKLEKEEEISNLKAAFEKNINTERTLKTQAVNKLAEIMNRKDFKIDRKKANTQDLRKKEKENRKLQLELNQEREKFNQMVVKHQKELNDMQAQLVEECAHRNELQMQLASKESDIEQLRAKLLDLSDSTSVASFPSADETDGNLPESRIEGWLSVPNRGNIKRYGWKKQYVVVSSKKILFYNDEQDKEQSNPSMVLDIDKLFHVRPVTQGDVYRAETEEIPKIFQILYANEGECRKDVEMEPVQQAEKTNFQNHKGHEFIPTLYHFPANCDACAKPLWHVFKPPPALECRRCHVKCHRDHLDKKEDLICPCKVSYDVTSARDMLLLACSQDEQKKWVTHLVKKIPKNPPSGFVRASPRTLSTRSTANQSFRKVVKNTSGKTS

Each structure is given as a SMILES string.

Chain of Protein kinase C theta type (Homo sapiens) (Q04759 whole entry, looked up): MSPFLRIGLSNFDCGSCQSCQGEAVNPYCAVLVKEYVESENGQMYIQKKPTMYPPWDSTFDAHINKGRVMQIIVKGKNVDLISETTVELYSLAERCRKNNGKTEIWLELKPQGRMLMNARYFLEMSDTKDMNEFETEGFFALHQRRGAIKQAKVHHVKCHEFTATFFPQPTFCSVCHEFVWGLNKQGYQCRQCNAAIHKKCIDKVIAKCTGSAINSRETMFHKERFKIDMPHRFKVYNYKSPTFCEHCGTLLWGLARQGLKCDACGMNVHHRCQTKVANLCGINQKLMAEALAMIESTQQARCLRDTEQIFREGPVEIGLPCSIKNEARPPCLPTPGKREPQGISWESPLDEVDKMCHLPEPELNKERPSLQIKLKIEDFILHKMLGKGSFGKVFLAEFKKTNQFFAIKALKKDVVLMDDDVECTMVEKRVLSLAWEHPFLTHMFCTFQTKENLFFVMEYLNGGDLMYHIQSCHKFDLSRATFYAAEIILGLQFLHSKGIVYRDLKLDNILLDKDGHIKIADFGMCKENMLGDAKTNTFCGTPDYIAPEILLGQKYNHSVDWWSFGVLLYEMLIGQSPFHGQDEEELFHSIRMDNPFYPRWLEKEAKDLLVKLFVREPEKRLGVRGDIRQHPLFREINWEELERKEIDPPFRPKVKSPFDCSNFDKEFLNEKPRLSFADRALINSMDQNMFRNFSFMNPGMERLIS

Regarding `NC(=O)c1cc(-c2ccc(F)cc2)cc(-c2ccncc2)c1N`, the inhibition turned out to be 5.15% in test [1]; 0.73% in [2]; 0.87% in [3]; 1.84% in [4]; 3.65% in test [5]; 1.46% in test [6]. Besides, the inhibition was found to be 1.35% in test [7]; 4.65% in [8]; 3.31% in test [9]; 3.51% in test [10]; 4.06% in test [11]; 3.88% in [12]. Further, the inhibition in test [13] amounted to 2.86%; in test [14] it was 1.49%; in [15] it was 5.83%; in test [16], 1.73%; in [17], 2.74%; in test [18] it was 1.1%. The inhibition in [19] is 3.07%; in test [20], -0.55%.

Turning to `COc1ccc2cc(-c3c(-c4ccncc4)nc(-c4ccc(S(C)(=O)=O)cc4C)n3C)ccc2c1`, the inhibition worked out at 7.85% in test [1]; 3.93% in test [2]; 3.45% in test [3]; 2.19% in [4]; 5.03% in test [5]; 3.45% in test [6]. For the same compound, the inhibition in test [7] amounted to 9.63%; in [8], 4.08%; in test [9], 4.53%; in test [10], 4.88%; in test [11] it was 4.27%; in [12] it was 3.99%. In addition, the inhibition in [13] came to 4.2%; in test [14], 5.14%; in test [15] it was 8.86%; in test [16], 5.61%; in [17], 6.44%; in [18], 5.93%. The inhibition was 12.1% in [19] and 8.02% in test [20].

A word on the inhibition: it is the change of the read-out against control, counted positive when it falls.
